From PubChem BioAssay (NCATS)
Values joined by “and” are separate entries in the source; they are usually repeats but may differ in a detail not shown here. Equal entries are not always repeated. Results filed as inconclusive are left out. Active and inactive are the calls of the source. Unless noted, calls follow the shape of the dose curve; as a rule, active = well fitted curve in the direction sought with a large enough effect; inconclusive = small, poorly fitted or top-dose-only effect, or another doubt; inactive = no such curve, though single readings can be large; an effect the other way counts as inactive or inconclusive.

Experiments:
[1] = AP1 Signaling Pathway (AID 357; active = well fitted curve in either direction with a large enough effect, not every such curve was filed as active;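 also: ME-180 reporter cells stimulated with EGF at its EC50 level; % is scaled to controls: 0 for no effect and ±100 for the full control effect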); details: ME-180 AP-1-bla reporter, EGF-induced, beta-lactamase ratio, 5 h; at 7.69 µM (top of the series) unless noted
Method in brief: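 Beta-lactamase reporter under AP-1 response element, ME-180 background. Stimulus: EC50 EGF. Compound exposure 5 h, 37 °C. Detection: CCF4, 2.5 h RT, 460/530 nm. Values: AC50 from titration.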

[2] = biological target: Cytochrome P450 1A2 (Homo sapiens) (UniProt P05177); experiment: p450-cyp1a2 (AID 410; calls by dose curve;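 also: -100% = full effect of reference inhibitor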)
Cytochrome P450 1A2 (Homo sapiens), sequence (P05177 whole entry, looked up): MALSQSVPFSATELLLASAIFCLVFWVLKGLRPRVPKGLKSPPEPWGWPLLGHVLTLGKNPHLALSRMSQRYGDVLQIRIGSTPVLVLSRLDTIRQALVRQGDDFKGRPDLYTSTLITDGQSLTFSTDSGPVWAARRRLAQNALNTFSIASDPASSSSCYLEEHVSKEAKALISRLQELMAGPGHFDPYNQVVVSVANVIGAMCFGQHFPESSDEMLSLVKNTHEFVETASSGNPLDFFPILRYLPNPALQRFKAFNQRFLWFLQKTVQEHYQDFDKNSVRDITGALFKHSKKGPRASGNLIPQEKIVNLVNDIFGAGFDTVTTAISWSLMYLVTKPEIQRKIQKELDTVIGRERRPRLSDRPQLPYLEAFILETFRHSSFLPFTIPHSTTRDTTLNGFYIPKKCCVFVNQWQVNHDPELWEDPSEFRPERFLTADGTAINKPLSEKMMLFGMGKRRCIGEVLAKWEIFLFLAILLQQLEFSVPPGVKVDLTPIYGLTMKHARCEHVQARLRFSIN
Method in brief: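 Luminescent demethylation readout: Luciferin-ME (100uM, equal to Km) turned over by 20nM CYP1A2 for 60 min at room temperature after NADPH regeneration addition, following 10 min compound preincubation. Normalization used 57 uM furafylline as full inhibition.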

[3] = NFAT Signaling Pathway (AID 444; active = well fitted curve in either direction with a large enough effect, not every such curve was filed as active;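 also: carbachol stimulus at about its EC50 of 1 µM final; % is scaled to controls: 0 for no effect and ±100 for the full control effect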); details: Jurkat NFAT-bla M1, carbachol, beta-lactamase ratio, 5 h; at 7.69 µM (top of the series) unless noted
Method in brief: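 Jurkat cells carrying an NFAT-driven β-lactamase reporter and co-transfected muscarinic M1 receptor were treated with compound plus carbachol (1 uM final, an EC50 level) for 5 h at 37 °C. CCF4 loading followed for 1 h at RT; 460/530 nm ratio gave %activity.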

[4] = Stat Signaling Pathway (AID 446; active = well fitted curve in either direction with a large enough effect, not every such curve was filed as active;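 also: ME-180 cervical cancer cells given 40 pM IL-6 alongside compound; SIE-controlled beta-lactamase reporter measured as 460/530 nm FRET emission ratio; % is scaled to controls: 0 for no effect and ±100 for the full control effect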); details: ME-180 (cervical carcinoma) SIE beta-lactamase reporter, IL-6 stimulated, 5 h; at 7.69 µM (top of the series) unless noted
Method in brief: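 FRET read-out (405 nm excitation, 460/530 nm emission) of a beta-lactamase reporter under a STAT-inducible element in ME-180 cervical carcinoma cells. Cells with compound receive 40 pM IL-6 for 5 h. Values are normalised to AC90 stimulation and AC90 JAK-inhibitor controls.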

[5] = biological target: Glucocorticoid receptor (Homo sapiens) (UniProt P04150); experiment: GR-GFP Redistribution (AID 450;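 active = compounds whose dose series gives a full or clear partial fitted curve of increased nuclear translocation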; also: potency is read from the fitted curve at half-maximal effect); details: U2OS GR-GFP nuclear translocation, laser cytometry, 2 h
Glucocorticoid receptor (Homo sapiens), sequence (P04150 whole entry, looked up, the tested form may be a part): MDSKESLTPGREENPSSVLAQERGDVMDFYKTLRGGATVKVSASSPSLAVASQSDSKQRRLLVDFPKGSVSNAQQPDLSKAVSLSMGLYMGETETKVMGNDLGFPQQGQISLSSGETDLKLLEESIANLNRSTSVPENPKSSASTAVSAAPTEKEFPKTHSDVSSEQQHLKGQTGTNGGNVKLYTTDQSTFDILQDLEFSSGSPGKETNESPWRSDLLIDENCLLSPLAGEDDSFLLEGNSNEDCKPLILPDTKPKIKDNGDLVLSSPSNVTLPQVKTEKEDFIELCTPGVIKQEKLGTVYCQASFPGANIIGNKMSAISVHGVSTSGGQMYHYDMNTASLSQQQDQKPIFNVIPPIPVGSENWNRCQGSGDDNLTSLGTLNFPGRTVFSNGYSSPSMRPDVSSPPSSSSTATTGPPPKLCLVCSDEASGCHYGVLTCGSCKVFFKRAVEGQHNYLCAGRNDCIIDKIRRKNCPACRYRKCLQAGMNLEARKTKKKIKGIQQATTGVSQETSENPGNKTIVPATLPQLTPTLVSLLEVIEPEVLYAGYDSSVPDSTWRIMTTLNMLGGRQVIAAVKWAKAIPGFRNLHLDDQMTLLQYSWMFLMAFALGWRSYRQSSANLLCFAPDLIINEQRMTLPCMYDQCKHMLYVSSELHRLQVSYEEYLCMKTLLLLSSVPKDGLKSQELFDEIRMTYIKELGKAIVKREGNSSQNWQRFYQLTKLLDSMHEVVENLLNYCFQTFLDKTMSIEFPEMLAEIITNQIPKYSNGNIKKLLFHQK

[6] = biological target: Glucocorticoid receptor (Homo sapiens) (UniProt P04150); experiment: GR-EFC Redistribution (AID 451; calls by dose curve; also: potency is read from the fitted curve at half-maximal effect); details: CHO-K1 GR-EFC translocation, beta-gal luminescence, 2 h
Method in brief: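 CHO-K1 cells stably expressing nuclear-localized β-gal enzyme acceptor and GR fused C-terminally to the enzyme donor fragment; ligand-driven nuclear translocation restores β-gal by complementation. Compounds titrated up to 46 uM final, 2 h at 37 °C; luminescence read.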

[7] = biological target: Mitogen-activated protein kinase 10 (Mus musculus) (UniProt Q61831); experiment: JNK3 AlphaScreen Assay (AID 530; active = well fitted curve in either direction with a large enough effect, not every such curve was filed as active;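 also: kinase came from lysate of stimulated human HepG2 cells; signal reports phosphorylation of biotinylated GST-cJun 1-79 at Ser73 with 10 µM ATP; % is scaled to controls: 0 for no effect and ±100 for the full control effect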)
Method in brief: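 Phosphorylation of biotinylated GST-cJun(1-79) at Ser73 is measured by AlphaScreen proximity luminescence. Enzyme is JNK3 in HepG2 lysates activated with interleukin-1beta and tumor necrosis factor alpha; ATP is 10 uM final.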

[8] = biological target: 3',5'-cyclic-AMP phosphodiesterase 4B (Homo sapiens) (UniProt Q07343); experiment: qHTS Assay for Inhibitors of PDE-IV (AID 607; active = well fitted activation curve with a large enough effect in the main read-out, with a control signal flat, not every such curve was filed as active; also: % of control where 0% means no effect)
3',5'-cyclic-AMP phosphodiesterase 4B (Homo sapiens), sequence (Q07343 whole entry, looked up): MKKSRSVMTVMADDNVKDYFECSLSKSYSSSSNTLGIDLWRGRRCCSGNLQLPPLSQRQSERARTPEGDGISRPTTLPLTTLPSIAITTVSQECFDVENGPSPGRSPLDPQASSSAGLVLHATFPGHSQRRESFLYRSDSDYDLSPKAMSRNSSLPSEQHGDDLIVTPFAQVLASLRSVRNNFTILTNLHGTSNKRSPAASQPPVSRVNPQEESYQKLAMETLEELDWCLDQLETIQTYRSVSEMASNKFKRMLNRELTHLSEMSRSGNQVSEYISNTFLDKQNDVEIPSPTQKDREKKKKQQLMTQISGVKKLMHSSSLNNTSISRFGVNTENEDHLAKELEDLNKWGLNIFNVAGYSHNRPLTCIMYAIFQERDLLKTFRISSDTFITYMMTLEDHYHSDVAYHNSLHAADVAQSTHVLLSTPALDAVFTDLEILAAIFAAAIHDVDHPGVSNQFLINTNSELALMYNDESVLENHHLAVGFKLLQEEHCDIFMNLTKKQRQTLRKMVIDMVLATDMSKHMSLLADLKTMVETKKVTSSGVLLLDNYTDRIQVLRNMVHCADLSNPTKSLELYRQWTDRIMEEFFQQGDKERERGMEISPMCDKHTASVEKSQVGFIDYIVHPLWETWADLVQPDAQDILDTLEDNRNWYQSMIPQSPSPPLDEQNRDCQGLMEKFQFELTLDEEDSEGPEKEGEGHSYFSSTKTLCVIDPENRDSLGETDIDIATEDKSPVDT
Method in brief: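 Cell-based read-out of cAMP via a modified cyclic nucleotide-gated channel and membrane potential dye (535/590 nm) in HEK293 cells expressing PDE4 endogenously. Compounds tested up to 22.9 uM final; 100 uM RO 20-1724 reference.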

[9] = qHTS Assay for Lipid Storage Modulators (AID 1519; calls by dose curve); details: Drosophila S3 cells, BODIPY lipid droplet/cell ratio, laser cytometry, cells loaded with oleic acid
Method in brief: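 Cells seeded at 5,000 per well were treated with compounds over a concentration series and loaded with oleic acid (400 uM, as added). Lipid droplet fluorescence (488 nm excitation, 500-530 nm channel) was read by laser-scanning cytometry and normalized to 20 uM Triacsin C.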

[10] = biological target: ATP-dependent 6-phosphofructokinase (Trypanosoma brucei brucei) (UniProt O15648); experiment: qHTS Assay to Find Inhibitors of T. brucei phosphofructokinase: hit validation (AID 492961)
ATP-dependent 6-phosphofructokinase (Trypanosoma brucei brucei), sequence (O15648 whole entry, looked up): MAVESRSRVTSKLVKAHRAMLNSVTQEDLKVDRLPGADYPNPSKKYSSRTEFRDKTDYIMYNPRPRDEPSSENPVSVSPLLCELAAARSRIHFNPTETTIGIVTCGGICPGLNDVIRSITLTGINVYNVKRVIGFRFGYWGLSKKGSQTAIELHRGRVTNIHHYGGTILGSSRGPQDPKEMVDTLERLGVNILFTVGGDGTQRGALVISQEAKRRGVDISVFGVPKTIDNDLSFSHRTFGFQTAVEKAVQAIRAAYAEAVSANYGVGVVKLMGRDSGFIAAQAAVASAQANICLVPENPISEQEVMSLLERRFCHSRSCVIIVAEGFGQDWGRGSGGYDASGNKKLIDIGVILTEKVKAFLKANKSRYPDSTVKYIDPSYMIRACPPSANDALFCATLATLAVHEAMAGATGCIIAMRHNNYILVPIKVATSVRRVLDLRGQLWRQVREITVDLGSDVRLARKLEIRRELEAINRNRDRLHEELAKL
Method in brief: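 PFK 1.25 nM, F6P 0.5 mM, ATP 0.1 mM, MgCl2 5 mM, 0.1 M TEA pH 8.0, Tween20 0.01%, BSA 0.1%; 45 min RT. ADP-Glo two-step detection, luminescence. qHTS titration; curve fitting with curve-class categorization.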

[11] = biological target: Ubiquitin carboxyl-terminal hydrolase 1 (Homo sapiens) (UniProt O94782); experiment: Inhibitors of USP1/UAF1: Pilot qHTS (AID 504865);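 also: rhodamine fluorescence freed from ubiquitin-rhodamine substrate followed over time; top concentration of the series differs between compounds; % is scaled to controls: 0 for no effect and ±100 for the full control effect; nearly all actives have a fitted effect of over 35% in size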
Ubiquitin carboxyl-terminal hydrolase 1 (Homo sapiens), sequence (O94782 whole entry, looked up): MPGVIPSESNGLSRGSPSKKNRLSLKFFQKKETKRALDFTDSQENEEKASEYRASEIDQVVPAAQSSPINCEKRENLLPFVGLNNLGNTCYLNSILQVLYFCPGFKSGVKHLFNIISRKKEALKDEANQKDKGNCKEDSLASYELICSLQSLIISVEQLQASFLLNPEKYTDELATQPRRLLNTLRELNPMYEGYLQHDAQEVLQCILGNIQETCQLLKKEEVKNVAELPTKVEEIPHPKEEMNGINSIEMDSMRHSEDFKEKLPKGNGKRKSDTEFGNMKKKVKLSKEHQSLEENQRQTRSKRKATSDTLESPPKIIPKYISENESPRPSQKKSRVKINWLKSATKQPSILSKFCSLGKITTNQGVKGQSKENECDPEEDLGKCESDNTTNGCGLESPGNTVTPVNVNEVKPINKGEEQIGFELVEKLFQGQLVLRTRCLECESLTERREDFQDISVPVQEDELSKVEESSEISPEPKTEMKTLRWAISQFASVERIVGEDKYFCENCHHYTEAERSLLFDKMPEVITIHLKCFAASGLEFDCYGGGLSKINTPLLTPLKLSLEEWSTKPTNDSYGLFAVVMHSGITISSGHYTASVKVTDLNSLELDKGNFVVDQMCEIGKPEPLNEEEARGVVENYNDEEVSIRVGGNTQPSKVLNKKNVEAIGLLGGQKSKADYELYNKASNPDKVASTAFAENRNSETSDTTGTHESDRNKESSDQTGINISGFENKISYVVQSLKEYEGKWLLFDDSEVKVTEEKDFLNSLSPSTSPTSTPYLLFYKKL
Method in brief: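 Enzyme-free wells gave the negative control, while test wells held 1nM USP1/UAF1 preincubated with compound for 15 min at room temperature. Ub-Rho at 150nM final started the reaction, and fluorescence at 480/540 nm was recorded kinetically.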

[12] = biological target: Luciferin 4-monooxygenase (Photinus pyralis) (UniProt P08659); experiment: Biochemical firefly luciferase enzyme assay for NPC (AID 624030);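 also: purified P. pyralis luciferase at 10 nM with luciferin and ATP substrate; 0% = DMSO and -100% = full luciferase inhibition by PTC124 control; nearly all actives have a fitted effect of over 70% in size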
Luciferin 4-monooxygenase (Photinus pyralis), sequence (P08659 whole entry, looked up): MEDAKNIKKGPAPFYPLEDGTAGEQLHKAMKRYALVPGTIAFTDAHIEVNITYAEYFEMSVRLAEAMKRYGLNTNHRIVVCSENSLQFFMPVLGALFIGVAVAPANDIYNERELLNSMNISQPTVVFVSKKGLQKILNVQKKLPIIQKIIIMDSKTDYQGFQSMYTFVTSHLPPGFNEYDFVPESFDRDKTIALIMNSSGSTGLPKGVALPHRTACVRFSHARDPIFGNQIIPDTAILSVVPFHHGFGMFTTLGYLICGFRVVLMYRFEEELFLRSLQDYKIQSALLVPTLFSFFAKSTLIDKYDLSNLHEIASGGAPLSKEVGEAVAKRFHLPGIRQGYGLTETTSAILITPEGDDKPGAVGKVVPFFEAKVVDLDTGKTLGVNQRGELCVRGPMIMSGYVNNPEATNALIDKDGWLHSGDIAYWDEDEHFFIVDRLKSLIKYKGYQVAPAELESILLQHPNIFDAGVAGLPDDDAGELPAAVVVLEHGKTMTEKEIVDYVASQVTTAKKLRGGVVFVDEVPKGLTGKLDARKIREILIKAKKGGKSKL
Method in brief: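 Counter-screen for direct inhibition of the luciferase enzyme by approved-drug library compounds, run at 10 nM enzyme in 50 mM Tris acetate (final). Luminescence was read within 5 min of enzyme-buffer addition and normalized to PTC124 versus DMSO (0%).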

[13] = qHTS profiling for inhibitors of Plasmodium falciparum proliferation (AID 504749);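 also: 0% = DMSO vehicle and full inhibition = artemisinin control; nearly all actives have a fitted effect of over 60% in size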; details: P. falciparum in erythrocytes, SYBR Green DNA, 72 h, at 12.8 µM (top of the series)
Method in brief: (§1)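 Quantitative HTS: compounds pinned into medium, infected erythrocytes added (0.3% parasitemia, 2.5% hematocrit), 72 h culture at 37 C under 5% CO2. Saponin/Triton lysis with SYBR Green I, overnight RT, then fluorescence read.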

CP238 = experiment: as above; details: P. falciparum in erythrocytes, SYBR Green DNA, 72 h; series mostly up to 12.8 µM
Method in brief: as §1

CP262 = experiment: as above; details: P. falciparum in erythrocytes, SYBR Green DNA, 72 h; series mostly up to 12.8 µM
Method in brief: as §1

CP325 = experiment: as above; details: P. falciparum in erythrocytes, SYBR Green DNA, 72 h; series mostly up to 12.8 µM
Method in brief: as §1

ECU = experiment: as above; details: P. falciparum in erythrocytes, SYBR Green DNA, 72 h; series mostly up to 12.8 µM
Method in brief: as §1

FAB9 = experiment: as above; details: P. falciparum in erythrocytes, SYBR Green DNA, 72 h; series mostly up to 12.8 µM
Method in brief: as §1

HB3 = experiment: as above; details: P. falciparum in erythrocytes, SYBR Green DNA, 72 h; series mostly up to 12.8 µM
Method in brief: as §1

JCK = experiment: as above; details: P. falciparum in erythrocytes, SYBR Green DNA, 72 h; series mostly up to 12.8 µM
Method in brief: as §1

[14] = measured here: cell count channel max response
[15] = measured here: lipid channel max response

CN[C@@H]1[C@H](O[C@@H]2O[C@H](CO)[C@@H](N)[C@H](O)[C@@H]2O)O[C@H]2C[C@@H](N)[C@@H](O[C@H]3[C@@H](O)[C@H](O)[C@H](N)C[C@@H]3N)O[C@H]2[C@H]1O
-11.9%: max response [9, 15]
inactive: activity change, negative = inhibition [1] 3.97% [at 17.2 µM] | Potency [2] | activity change, negative = inhibition [3] -18% [at 17.2 µM] | activity, negative = inhibition [4] -2.35% [at 17.2 µM] | Potency [5] > 20.6 µM | Potency [6] > 20.6 µM | Potency [7] | Potency [8] | activity change, negative = inhibition ([9]; at 25.7 µM (top of the series)) -1.23% | outcome [10] | Potency [11] | outcome [12] | activity, negative = inhibition ([13]; parasite line A) -1.02% | activity, negative = inhibition ([13]; parasite line B) -5.91% | Potency (CP238) | Potency (CP262) | Potency (CP325) | Potency (ECU) | Potency (FAB9) | Potency (HB3) | Potency (JCK)
-10.4%: max response [9, 14]

C[n+]1ccccc1/C=N\O
inactive: activity change, negative = inhibition [1] 1.66% [at 17.2 µM] | Potency [2] | activity change, negative = inhibition [3] 3.73% [at 17.2 µM] | activity, negative = inhibition [4] 2.75% [at 17.2 µM] | Potency [5] > 20.6 µM | Potency [6] > 20.6 µM | Potency [7] | Potency [8] | activity change, negative = inhibition ([9]; at 25.7 µM (top of the series)) -1.41% | outcome [10] | outcome [12] | activity, negative = inhibition ([13]; parasite line A) 14% | activity, negative = inhibition ([13]; parasite line B) 8.58% | Potency (CP238) | Potency (CP262) | Potency (CP325) | Potency (ECU) | Potency (FAB9) | Potency (HB3) | Potency (JCK)
-5.77%: max response [9, 14]
-7.21%: max response [9, 15]

Cn1c(=O)c2c(ncn2C[C@@H](O)CO)n(C)c1=O
-0.539%: max response [9, 14]
inactive: activity change, negative = inhibition [1] 9.72% [at 17.2 µM] | Potency [2] | activity change, negative = inhibition [3] -4.3% [at 17.2 µM] | activity, negative = inhibition [4] 11.3% [at 17.2 µM] | Potency [5] > 20.6 µM | Potency [6] > 20.6 µM | Potency [7] | Potency [8] | activity change, negative = inhibition ([9]; at 25.7 µM (top of the series)) 0.654% | outcome [10] | Potency [11] | outcome [12] | activity, negative = inhibition ([13]; parasite line A) 0.439% | activity, negative = inhibition ([13]; parasite line B) -2.95% | Potency (CP238) | Potency (CP262) | Potency (CP325) | Potency (ECU) | Potency (FAB9) | Potency (HB3) | Potency (JCK)
-0.706%: max response [9, 15]

CCN1CCC[C@@H]1CNC(=O)c1cc(S(N)(=O)=O)ccc1OC
-12.9%: max response [9, 14]
-11.7%: max response [9, 15]
inactive: activity change, negative = inhibition [1] 5.34% [at 38 µM] and 0.665% [at 38 µM] | Potency [2] | activity, negative = inhibition [4] 26.6% [at 38 µM] | Potency [5] > 46 µM | Potency [6] > 46 µM | Potency [7] | Potency [8] | activity change, negative = inhibition ([9]; at 57.5 µM (top of the series)) 3.26%
